Screening results as filed in PubChem.
Six1-Eya2 blk: Six1/Eya2 interaction inhibition; Q15475+O00167; 0.56% of 360,000 active; AlphaScreen GST-Six1/His-Eya2 binding, biochemical; stronger effect = lower value; activity change, % (concentration not given with the values); AID 651725; in the data active = activity change below about -65%; inconclusive = mostly about -30% to -63%
Target sequence (O00167 whole entry, looked up): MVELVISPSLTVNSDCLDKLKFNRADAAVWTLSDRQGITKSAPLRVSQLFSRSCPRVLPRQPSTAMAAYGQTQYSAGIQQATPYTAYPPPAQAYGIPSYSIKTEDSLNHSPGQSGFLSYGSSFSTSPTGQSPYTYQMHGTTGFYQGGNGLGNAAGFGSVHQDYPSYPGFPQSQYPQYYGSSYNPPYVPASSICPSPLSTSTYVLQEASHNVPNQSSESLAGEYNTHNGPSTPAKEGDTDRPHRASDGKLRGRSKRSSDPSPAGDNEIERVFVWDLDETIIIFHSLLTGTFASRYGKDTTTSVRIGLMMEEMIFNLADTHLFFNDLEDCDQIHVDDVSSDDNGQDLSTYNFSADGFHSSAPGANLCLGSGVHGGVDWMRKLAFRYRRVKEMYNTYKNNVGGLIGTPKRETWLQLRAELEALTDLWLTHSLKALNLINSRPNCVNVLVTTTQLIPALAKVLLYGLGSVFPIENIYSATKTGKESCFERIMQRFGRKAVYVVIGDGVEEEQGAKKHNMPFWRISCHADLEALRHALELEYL
Target sequence (Q15475 whole entry, looked up): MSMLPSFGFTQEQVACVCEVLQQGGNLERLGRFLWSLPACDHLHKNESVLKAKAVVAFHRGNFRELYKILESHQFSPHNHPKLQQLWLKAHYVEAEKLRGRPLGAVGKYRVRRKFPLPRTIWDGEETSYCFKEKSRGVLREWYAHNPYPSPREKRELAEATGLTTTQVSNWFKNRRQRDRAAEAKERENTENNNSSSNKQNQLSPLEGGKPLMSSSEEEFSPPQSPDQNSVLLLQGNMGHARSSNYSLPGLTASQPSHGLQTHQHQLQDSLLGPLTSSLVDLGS
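GST-Six1 + His-Eya2 (5X stock: 250/500 nM); Tris pH 8.0, 300 mM NaCl, 0.05% BSA, 0.02% Tween 20; GSH donor/Ni acceptor beads; 1 h 37 °C dark; AlphaScreen readout.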
TDP1 cell CPT: DT40-hTDP1 cell growth loss with CPT; chicken DT40 Tdp1-/-;hTDP1 cells + 20 nM CPT, ATP luminescence, 48 h; Potency, µM (titrated, usually from 46.2 µM), usual class: inhibitors; AID 686979; 12% of 420,000 active; note: nearly all actives have a fitted effect of over 55% in size
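Cell growth measured by CellTiter-Glo luminescence after a minimum 48 h, 37 C compound exposure with 20 nM CPT in Tdp1-knockout DT40 cells stably expressing hTDP1, seeded 400/well; qHTS titration format.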
DT40 TDP1 no CPT: qHTS for Inhibitors of human tyrosyl-DNA phosphodiesterase 1 (TDP1): qHTS in cells in absence of CPT; DT40 Tdp1-/- hTDP1 cells, no CPT, ATP luminescence, 48 h; 15% of 420,000 active; Potency, µM (doses to about 46.2 µM), hits mostly inhibitors; note: nearly all actives have a fitted effect of over 55% in size
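DT40 Tdp1-/-;hTDP1 cells, no CPT (DMSO vehicle only), 400 cells/well; compounds pin-transferred; ≥48 hr, 37 °C; CellTiter-Glo 30 min RT dark, luminescence read.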
IL1B secr inh: blocks inflammasome-driven IL-1 beta release; THP-1 LPS/ATP IL-1B secretion, AlphaLISA, 16 h; stronger effect = lower value; activity change, % at 57.5 µM; 4.7% of 360,000 active; AID 743279; in the data active = activity change below about -50%; inconclusive = mostly about -30% to -49%
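Secreted IL-1B measured by AlphaLISA bead assay after 16 h compound exposure of THP-1 cells; compounds (final up to 57.5 uM) added 1 h before LPS (250 ng/mL) and ATP (1.25 mM) stimulation; lower signal means less secretion.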
CtBP-E1A inh: blocks the CtBP interaction with E1A | 0.49% of 340,000 active | AlphaScreen GST-E1A/His-CtBP binding, 1536-well; stronger effect = lower value | AID 651724 | activity change, % (concentration not given with the values); in the data active = activity change below about -65%; inconclusive = mostly about -30% to -63%
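Homogeneous bead-based format: GST-tagged E1A captured on glutathione donor beads, His-tagged CtBP on nickel acceptor beads; compounds precede bead addition by 2 h at 37 °C.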
TDP1 inh: inhibitors of human tyrosyl-DNA phosphodiesterase TDP1. Q9NUW8. 0.28% of 350,000 active. recombinant TDP1, AlphaScreen DNA substrate cleavage. Potency, µM (highest dose often 130 µM), hits mostly inhibitors. AID 485290; note: nearly all actives have a fitted effect of over 40% in size
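Recombinant human Tdp1 (E. coli-expressed, 1 nM final) preincubated with compounds 15 min at room temperature, then 5'-biotin/3'-phosphotyrosine-FITC DNA substrate (15 nM final) added for 5 min. AlphaScreen beads (10 ug/ml final) added 10 min; cleavage lowers signal.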
Numbers stand for hits; n = inactive; u = inconclusive; x = no result given. In the library only some 18% were active in any assay of this set; here they are far more common. Unless noted, calls come from the whole dose curve; as a rule, active = well fitted curve in the direction sought with a large enough effect; inconclusive = small, poorly fitted or top-dose-only effect, or another doubt; inactive = no such curve, though single readings can be large; an effect the other way counts as inactive or inconclusive.

SMILES	Six1-Eya2 blk	TDP1 cell CPT	DT40 TDP1 no CPT	IL1B secr inh	CtBP-E1A inh	TDP1 inh
COc1ccc(N2CCN(Cc3nc4c(c(=O)n(C)c(=O)n4C)n3CCc3ccccc3)CC2)cc1	n	u	u	n	n	n
COc1cc(OC)nc(-n2ncc(Br)c(Br)c2=O)n1	n	0.65µM	0.82µM	-96	n	n
CCOc1ccc(C(=O)/C=C/Nc2ccc(S(=O)(=O)Nc3cc(C)nc(C)n3)cc2)cc1	n	n	n	n	n	u
Cc1nc(Nc2cccc(F)c2)c2oc3ccccc3c2n1	n	u	u	n	n	x
COc1ccc(S(=O)(=O)N2CCN(Cc3cccc(Cl)c3)CC2)cc1	n	u	u	n	n	n
CCN(C(=O)/C=C/c1ccccc1)C1CCCCC1	n	n	u	u	n	x
CC(C)Oc1ccc(C(=O)/C=C2/C(=O)Nc3ccccc32)cc1	n	u	12µM	-100	n	x
Cc1cc(C)c2c(c1)SC1=NC(c3ccccc3)(C(F)(F)F)NC(=O)N12 (configuration not stated)	n	u	u	-55.9	n	n
COc1ccccc1C(=O)NC(=O)Nc1nc(-c2ccccc2)cc(C(F)(F)F)n1	n	15µM	u	n	n	n
CCN=C(N/N=C/c1ccc([N+](=O)[O-])cc1)SC	n	u	n	n	n	n
COc1ccc(/C=C/C(=O)N(C)C2CCCCC2)cc1Br	n	u	u	-67.9	n	n
CC(NS(=O)(=O)c1ccc2c(c1)C(=O)c1cc(S(=O)(=O)NC(C)C(=O)O)ccc1-2)C(=O)O (configuration not stated)	u	n	n	n	u	x
O=C(c1ccco1)N1CCN(c2ncnc3c2[nH]c2ccc(Br)cc23)CC1	n	u	23µM	u	u	n
CCCCN(C)CCNC(=O)c1ccc(Cn2c(=S)[nH]c3ccc(Br)cc3c2=O)cc1	u	25.9µM	u	n	u	n
Cc1ccc(CNC(=O)C2CCN(S(=O)(=O)c3c(C)noc3/C=C/c3cccs3)CC2)cc1	x	21µM	u	x	x	n
CN(C)C(=O)COC(=O)c1ccccc1Nc1ccc(SC(F)F)cc1	n	u	u	n	x	n
CCCCNC(=S)N/N=C/c1ccc(C)s1	n	u	u	n	n	n
Cc1cc(C)cc(NC(=S)/N=C(\N)Nc2nc(C)c3ccccc3n2)c1	u	20.6µM	14.6µM	n	n	n
COc1ccc(-c2[nH]n(-c3ccc([N+](=O)[O-])cc3)c(=O)c2C=NCc2ccc(F)cc2)cc1	n	n	u	n	n	n
CCCCCC(=O)N1C[C@H](n2cc(-c3ccc(F)cc3)nn2)[C@@H](O)C[C@@H]1c1ccc(Cl)cc1	n	u	25.9µM	u	n	x
CCOc1c([N+](=O)[O-])cc2c(C)c(C(=O)N3CCN(C)CC3)oc2c1OCC	n	n	16.4µM	n	n	x
C[C@@H](C(=O)Nc1ccc2ccccc2c1)[C@H]1C[C@]1(C)[C@H](N)c1ccccc1	x	x	x	x	x	n
O=C(NC1CCN(C(=O)Nc2cccc(F)c2)CC1)C1CCCCC1	n	n	n	n	n	n
CCCn1c(N)c(C(=O)CSc2nnc(C3CC3)n2-c2ccccc2)c(=O)[nH]c1=O	n	n	u	n	x	n
CC(=O)c1ccc(C(=O)N(Cc2cccnc2)c2nc3c(Cl)cccc3s2)cc1	x	26µM	u	x	x	n
SMILES	Six1-Eya2 blk	TDP1 cell CPT	DT40 TDP1 no CPT	IL1B secr inh	CtBP-E1A inh	TDP1 inh
CCOC(=O)c1c(NC(=O)/C=C/C(=O)O)sc(C)c1-c1ccc(C(C)(C)C)cc1	n	13µM	20.6µM	-106.2	n	n
CC(C)(C)c1ccc(OCC(=O)N2CCN(C=O)CC2)cc1	n	n	n	n	n	n
COc1ccc(-c2cc(=Nc3ccc(C)cc3)c3ccccc3o2)cc1	u	u	u	u	u	n
CC(=O)c1cc2c(cc1NC(=O)C1CN(C(C)=O)c3ccccc3O1)OCO2 (configuration not stated)	n	14.6µM	20.6µM	n	n	n
Cn1c(CCN2CCCC2)nc2cc(NS(=O)(=O)c3ccc(F)cc3)ccc21	n	u	u	-56	n	x
O=C(NN=Cc1c(O)ccc2ccccc12)c1ccncc1	-89	4.6µM	3.7µM	n	u	x
